Only some compounds are listed: those with a hit (about 3.6% of all), similar ones and a draw of the others.
Anthrax LF inh2: inhibitors of Bacillus anthracis lethal factor protease. actives 0.12% (n = 360,000). P15917. inhibition, % at 10 µM. AID 588501. multiplex microsphere protease cleavage assay, LF; note: plate controls were buffer without enzyme for full effect and enzyme alone for no effect
MazEF act: activators of E. coli MazEF toxin-antitoxin RNase; P0AE70; activation, % at 20 µM; FAM/BHQ RNA-DNA oligo cleavage fluorescence, 5 h; actives 0.32% (n = 350,000); in the data active = activation above about 50%
Target sequence (P0AE70 whole entry, looked up): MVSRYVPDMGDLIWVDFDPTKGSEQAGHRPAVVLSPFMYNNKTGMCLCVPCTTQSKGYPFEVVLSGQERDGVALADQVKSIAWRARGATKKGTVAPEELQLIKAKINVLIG
Autofluor counter: counter-screen for toxin protease inhibitors: compound fluorescence; actives 3.1% (n = 360,000); compound autofluorescence counterscreen, microsphere flow cytometry; hits give high values; fluorescence intensity (concentration not given with the values); in the data active = fluorescence intensity above about 16000; inconclusive = no clear call, values can overlap the other calls
BoNT-F LC inh: inhibitors of Botulinum neurotoxin F light chain protease; AID 588497; inhibition, % at 10 µM; Multiplex microsphere protease cleavage assay, flow cytometry; actives 0.22% (n = 360,000); in the data active = inhibition above about 35%, passing the limit was not always enough; inconclusive = no clear call, values can overlap the other calls; note: plate controls were buffer without enzyme for full effect and enzyme alone for no effect
BoNT-A LC inh2: inhibitors of Botulinum neurotoxin A light chain protease; actives 0.17% (n = 360,000); inhibition, % at 10 µM; multiplex microsphere protease substrate cleavage, flow cytometry; AID 588499; note: plate controls were buffer without enzyme for full effect and enzyme alone for no effect
The depositor's hits bear a star. Cut-off read from the data, not from the text of the source, unless noted: active = inhibition above about 30%; inconclusive = no clear call, values can overlap the other calls; inactive = below that.

Cc1cccc2nc(=S)n(C(=O)c3ccco3)n12 was read as Anthrax LF inh2 -29.4, MazEF act 7.4, Autofluor counter 15901, BoNT-F LC inh 14.4 and BoNT-A LC inh2 11.8.
Cc1ccc(OCc2ccc(C(=O)NN)o2)c([N+](=O)[O-])c1 was read as Anthrax LF inh2 9.2, MazEF act 9.0, Autofluor counter 4140, BoNT-F LC inh inconclusive and BoNT-A LC inh2 2.1.
Screening COc1ccc(OCc2n[nH]c(=S)n2Cc2ccco2)cc1 returned Anthrax LF inh2 2.9, MazEF act 10.6, Autofluor counter 4673, BoNT-F LC inh 1.5 and BoNT-A LC inh2 -0.4.
`Cc1ccc(CNC(=O)CSc2nc3ccsc3c(=O)n2NC(=O)c2ccccc2)cc1` gave Anthrax LF inh2 -4.8, MazEF act 5.6, Autofluor counter 23505*, BoNT-F LC inh -3.0 and BoNT-A LC inh2 -1.6.
`CCN/N=C(\Cc1nc2ccccc2[nH]1)c1ccccc1` gave Anthrax LF inh2 -2.5, MazEF act -1.7, Autofluor counter 4382, BoNT-F LC inh -11.5 and BoNT-A LC inh2 -0.8.
For Cc1cc(C)n(-c2nc3ccccc3n3cnnc23)n1 the results were Anthrax LF inh2 -4.1, MazEF act 4.1, Autofluor counter 4280, BoNT-F LC inh 0.1 and BoNT-A LC inh2 0.8.
`O=C(c1ccc(S(=O)(=O)N2CCOCC2)cc1)N1CCN(c2cccc(Cl)c2)CC1` gave Anthrax LF inh2 -5.4, MazEF act -0.2, Autofluor counter 24247*, BoNT-F LC inh -4.4 and BoNT-A LC inh2 -3.0.
For Cc1ccc(C2CC2C(=O)NNC(=S)Nc2cccc(Cl)c2)cc1 (stereo not given) the results were Anthrax LF inh2 -1.7, MazEF act 1.8, Autofluor counter 20873*, BoNT-F LC inh -3.7 and BoNT-A LC inh2 -1.1.
Cc1sc(NC(=O)c2ccco2)c(C(c2ccncc2)N2CCOCC2)c1C (stereo not given) was read as Anthrax LF inh2 -1.6, MazEF act 6.4, Autofluor counter 18732*, BoNT-F LC inh 1.9 and BoNT-A LC inh2 3.4.
Screening CCOC(=O)CSC1=C(C#N)C(c2ccco2)C(C(=O)Nc2cccc(C(F)(F)F)c2)=C(C)N1 (stereo not given) returned Anthrax LF inh2 -0.6, MazEF act -4.0, Autofluor counter 25424*, BoNT-F LC inh -7.7 and BoNT-A LC inh2 -5.7.
For NCCc1nnc(SCc2ccccc2Cl)o1 the results were Anthrax LF inh2 inconclusive, MazEF act -22.7, Autofluor counter 3185, BoNT-F LC inh 44.8* and BoNT-A LC inh2 7.7.
O=C(Nc1ccc(S(=O)(=O)Nc2ncccn2)cc1)c1ccc(Br)s1 was read as Anthrax LF inh2 -1.7, MazEF act -2.9, Autofluor counter 16878*, BoNT-F LC inh -5.1 and BoNT-A LC inh2 -2.4.
`CCOC1=C2[C@H](c3ccccc3)N(S(=O)(=O)c3ccc(C)cc3)C(C(C)(C)C)[C@H]2n2c(=O)n(-c3ccccc3)c(=O)n2C1` (stereo not given in full) gave Anthrax LF inh2 -6.7, Autofluor counter 5352, BoNT-F LC inh -4.9 and BoNT-A LC inh2 -0.5.
COC(=O)c1c(C(=O)OC)c(-c2ccc(C)cc2)n2c1CCC2 was read as Anthrax LF inh2 -0.3, MazEF act -4.7, Autofluor counter 24446*, BoNT-F LC inh -6.7 and BoNT-A LC inh2 -4.6.
Screening OCCN1CCN(Cc2cccc(Oc3ccc(Cl)cc3)c2)CC1 returned Anthrax LF inh2 -1.1, MazEF act -4.6, Autofluor counter 20285*, BoNT-F LC inh 1.3 and BoNT-A LC inh2 1.1.
COc1ccc(CCN(C)C(=O)CSc2ncnc3sccc23)cc1OC was read as Anthrax LF inh2 -0.6, MazEF act 1.1, Autofluor counter 4607, BoNT-F LC inh 5.5 and BoNT-A LC inh2 0.1.
`C=C(C)CSC1=C(C#N)C(c2ccccc2Cl)CC(=O)N1` (stereo not given) gave Anthrax LF inh2 2.5, MazEF act -2.8, Autofluor counter 23035*, BoNT-F LC inh 1.1 and BoNT-A LC inh2 0.4.
Screening COc1ccc(-c2n[nH]c(=S)n2Cc2ccco2)cc1 returned Anthrax LF inh2 -2.3, MazEF act 0.3, Autofluor counter 21139*, BoNT-F LC inh -4.6 and BoNT-A LC inh2 -3.4.
For CCCCOc1ccc(-c2nnn(CC(=O)NCCc3c[nH]c4ccccc34)n2)cc1 the results were Anthrax LF inh2 -3.1, MazEF act -11.3, Autofluor counter 23887*, BoNT-F LC inh -6.0 and BoNT-A LC inh2 inconclusive.
Screening CCc1cc(-c2n[nH]c(C)c2Oc2ccc(C(C)C)cc2)c(O)cc1O returned Anthrax LF inh2 -5.0, MazEF act -5.6, Autofluor counter 22495*, BoNT-F LC inh -16.7 and BoNT-A LC inh2 inconclusive.
CCCCN1CC(COCc2ccccc2)Oc2cccc(OCCN3C(=O)[C@@H]4[C@H](C3=O)C3C=C[C@H]4C3)c2S1(=O)=O (stereo not given in full) was read as Anthrax LF inh2 -0.7, MazEF act 5.9, Autofluor counter 4157, BoNT-F LC inh -7.0 and BoNT-A LC inh2 -0.8.
`Cc1ccc(CSCCNC(=O)c2ccc(Cl)c(S(=O)(=O)N3CCOCC3)c2)cc1` gave Anthrax LF inh2 -2.0, MazEF act 4.2, Autofluor counter 20110*, BoNT-F LC inh -1.9 and BoNT-A LC inh2 0.7.
Screening Cn1nc2c3cc(F)ccc3n(Cc3ccc(F)cc3)cc-2c1=O returned Anthrax LF inh2 9.4, MazEF act 3.5, Autofluor counter 2988, BoNT-F LC inh 12.0 and BoNT-A LC inh2 2.4.
For O=C(Nc1ccc(NS(=O)(=O)c2ccccc2)cc1)c1cccnc1 the results were Anthrax LF inh2 1.0, MazEF act -10.4, Autofluor counter 2484, BoNT-F LC inh -0.4 and BoNT-A LC inh2 0.1.
COc1cc2[nH]c(=S)n(C3CCCC3)c(=O)c2cc1OC was read as Anthrax LF inh2 -1.1, MazEF act 8.2, Autofluor counter 23713*, BoNT-F LC inh -1.2 and BoNT-A LC inh2 -1.4.
`CCCN(CCC)CCNC(=O)C(NS(=O)(=O)c1ccc2c(c1)CCC(=O)N2)c1ccccc1` (stereo not given) gave Anthrax LF inh2 -2.7, MazEF act -6.0, Autofluor counter 23934*, BoNT-F LC inh -3.8 and BoNT-A LC inh2 -1.7.
CN1CCc2[nH]c3ccc(C(=O)NN)cc3c2C1 was read as Anthrax LF inh2 -1.5, MazEF act -4.3, Autofluor counter 20838*, BoNT-F LC inh -2.5 and BoNT-A LC inh2 4.0.
For Cc1ccc2c(c1)N(C(=O)CCC(=O)N1CCC(C(N)=O)CC1)CC(C)O2 (stereo not given) the results were Anthrax LF inh2 -7.1, MazEF act -4.6, Autofluor counter 4176, BoNT-F LC inh -3.6 and BoNT-A LC inh2 -0.5.
For COc1ccc(NC(=S)NNC(=O)c2ccco2)c(OC)c1 the results were Anthrax LF inh2 1.5, MazEF act 3.7, Autofluor counter 4729, BoNT-F LC inh -7.0 and BoNT-A LC inh2 -2.4.
`CCOc1ccc(N=C(/C(C(=O)C(=O)N2CCOCC2)=C(\O)c2ccccc2)c2ccccc2)cc1` gave Anthrax LF inh2 -1.5, MazEF act -3.6, Autofluor counter 2443, BoNT-F LC inh -0.9 and BoNT-A LC inh2 -0.5.
For O=C(c1ccc2c(=O)n(Cc3ccc4c(c3)OCO4)c(=S)[nH]c2c1)N1CCCCC1 the results were Anthrax LF inh2 -1.6, MazEF act 5.6, Autofluor counter 22165*, BoNT-F LC inh 3.1 and BoNT-A LC inh2 2.9.
CCCCOc1ccc(S(=O)(=O)NC(=O)C2(C)CCN2C(=O)Cc2cccs2)cc1 (stereo not given) was read as Anthrax LF inh2 -7.5, Autofluor counter 2968, BoNT-F LC inh 0.4 and BoNT-A LC inh2 -0.3.
Screening O=S1(=O)CCC(NS(=O)(=O)/C=C/c2ccccc2)C1 (stereo not given) returned Anthrax LF inh2 0.0, MazEF act 4.4, Autofluor counter 22642*, BoNT-F LC inh -0.3 and BoNT-A LC inh2 0.6.

Compound activity (PubChem BioAssay)
